Assay outcomes as filed in PubChem.
tim23-1 inh = growth inhibitors of tim23-1 mutant yeast, primary screen, luminescence, uHTS; S. cerevisiae tim23-1 growth, BacTiter-Glo luminescence, 24 h; inhibition, % at 20 µM; 330,000 tested, 1.3% active; AID 463212, 2010;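 active = growth inhibition of the mutant yeast at or above 50%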;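 note: temperature-sensitive mutant grown at 25 °C; plate controls were DMSO-treated mutant yeast for no effect and medium wells lacking yeast for full effect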
NLRP3 yeast inh = NALP3 inflammasome inhibitors in reconstituted yeast, primary screen, luminescence, uHTS; Yeast reconstituted NLRP3/ASC/caspase-1, beta-gal luminescence, 24 h; inhibition, % at 10 µM; 330,000 tested, 0.39% active;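 active = inhibition of 50% or more; inactive = inhibition below 50%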;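 note: plate controls were induced DMSO wells for no effect and uninduced yeast grown without galactose for full effect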
PfHsp90 set2 = growth inhibition of PfHsp90-expressing yeast, primary screen, antimalarial PfHsp90 inhibitor project, S. cerevisiae, BacTiter-Glo luminescence, single point, set 2; BacTiter-Glo ATP, 48 h; yeast lacking PDR1 and PDR3 efflux regulators; inhibition, % at 9.4 µM; 310,000 tested, 0.32% active;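 active = every replicate shows inhibition above about 80%, whatever the replicate mean, limit read from the data; inconclusive = mean inhibition reaches the set limit but some replicate falls short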;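 note: 0% = DMSO neutral controls and 100% = 20 µM radicicol positive controls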
tim10-1 inh = growth inhibitors of tim10-1 mutant yeast, primary screen, luminescence, uHTS; S. cerevisiae tim10-1 ts strain growth, BacTiter-Glo, 24 h; inhibition, % at 20 µM; 330,000 tested, 2.2% active;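 active = inhibition of at least 40%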;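 note: mutant grown at 25 °C; 0% = DMSO wells with yeast and 100% = wells holding no yeast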
TIM10 inh = growth inhibitors of isogenic TIM10 control yeast, primary screen, counter-screen for tim10-1 yeast inhibitor project, luminescence, uHTS; inhibition, % at 10 µM; S. cerevisiae TIM10 strain growth, BacTiter-Glo luminescence, 24 h; 330,000 tested, 1.4% active;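 active = inhibition of 40% or more at the single tested concentration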;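 note: wild-type TIM10 isogenic control strain grown at permissive 25 °C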
NALP1 inh = NALP1 inflammasome inhibitors in reconstituted yeast, colorimetric, S. cerevisiae, triplicate retest. inhibition, % at 10 µM. 280,000 tested, 0.61% active. S. cerevisiae NALP1/ASC/caspase-1 growth, X-gal OD620, 72 h; in the data active = inhibition mostly above about 24%, no sharp cut-off; inactive = mostly below about 32%
tim23-1 confirm = tim23-1 mutant yeast growth inhibitors, confirmation, luminescence, single concentration; inhibition, % at 20 µM; S. cerevisiae tim23-1 growth, BacTiter-Glo luminescence, 24 h; shares compounds with tim23-1 inh; 4,400 tested, 83% active;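 active = inhibition above about 39% in either of two replicate wells at 20 µM, limit read from the data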;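 note: temperature-sensitive tim23-1 mutant grown at 25 °C; 0% = DMSO wells with yeast and 100% = medium wells without yeast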
The depositor's hits bear a star; u = inconclusive; x = no result shown. Only some compounds are listed: those with a hit (about 4.1% of all), similar ones and a draw of the others.

SMILES	tim23-1 inh	NLRP3 yeast inh	PfHsp90 set2	tim10-1 inh	TIM10 inh	NALP1 inh	tim23-1 confirm
Cn1c(C=O)c(-c2ccc3c(c2)OCCO3)c2ccccc21	53*	12	-47	27	27	x	53*
O=C(Nc1cccc(-c2ccc(N3CCCCC3)nn2)c1)c1ccc(Br)o1	54*	17	-23	37	19	x	59*
CCNC(=S)N/N=C1\CCCCc2ccccc21	46	6	-18	31	17	-1	x
COc1cc(OC)cc(C(=O)NNC(=O)c2nn(C)c(=O)c3ccccc23)c1	-7	15	3	20	-2	x	x
O=C(CN1CCc2ccccc2C1)Nc1ccc(OC(F)(F)F)cc1	28	17	0	10	6	15	x
COc1ccc(N(C(=O)CNC(=O)c2cccs2)C(C(=O)NC2CCCC2)c2cccnc2)cc1 (stereo not given)	50*	5	-7	7	12	19	14
COc1ccc(OC)c(C(=O)c2coc3cc(Br)c(O)c(Br)c23)c1	58*	14	-15	37	12	x	46*
O=C(CSc1nnc(-c2ccccn2)n1Cc1ccco1)c1ccc(Cl)cc1	35	18	x	14	3	-20	x
CCCCSC1=C(C#N)C(c2ccccc2C)CC(=O)N1 (stereo not given)	51*	-11	13	25	6	3	52*
CC[C@]1(C(=O)OC)[C@H]2C(=O)N(C)C(=O)[C@H]2[C@H]2CN=C(SCc3ccc(C(=O)OC)cc3)N21	36	x	-10	10	13	x	x
CC1CCCC(NC(=O)COC(=O)/C=C/c2ccc(F)cc2)C1C (stereo not given)	17	2	-1	10	10	x	x
CCc1nnc(N2C(=O)c3ccc(Oc4ccc([N+](=O)[O-])cc4)cc3C2=O)s1	64*	17	8	29	34	33	39
CC1(C)CC(=O)C=C(c2ccc3[nH]ccc3c2)C1	54*	26	-15	33	6	x	35
O=C(Nc1ccc2nc(-c3ccc(Br)o3)[nH]c2c1)c1cccs1	73*	40	x	18	38	3	72*
Cc1ccc(Cl)cc1NC(=O)COC(=O)C1CCCC1	14	-2	31	12	-3	8	x
COc1ccc(F)cc1S(=O)(=O)n1nc(C)cc1C	95*	-18	-8	6	4	-10	9
Cc1ccc(-c2cc(C(=O)Nc3c(C)n(C)n(-c4ccccc4)c3=O)[nH]n2)c(O)c1C	19	8	-25	0	-18	-22	x
CCOCCn1ccc2c(OCC(=O)Nc3ccc(OC)c(OC)c3)cccc2c1=O	54*	1	x	12	4	x	5
CCCN1C(=O)C(=O)c2cc(Cl)ccc21	61*	-1	11	13	14	x	40*
CCOc1ccc(NS(=O)(=O)c2ccc(-c3cnc(C4CC4)o3)cc2)cc1	51*	28	12	29	-10	20	44*
COc1ccc(/C=C2/CCc3ccccc3C2=O)cc1OC	41	21	-34	17	21	49	x
O=C1c2ccccc2C(=O)N1c1nc(-c2cccs2)cs1	77*	34	-6	25	25	-7	41*
O=C(COc1c(Br)cc(Br)c2cccnc12)N1CCc2ccccc2C1	51*	18	-27	36	12	4	51*
CCn1c(SCC(=O)Nc2nc3ccc(C)cc3s2)nc2c(c1=O)SC(C)C2 (stereo not given)	52*	12	-49	33	-4	6	47*
Cc1[nH][nH]c(=O)c1C(c1ccc(-c2cccc(Cl)c2)o1)c1c(C)[nH][nH]c1=O	78*	15	11	3	-19	x	62*
SMILES	tim23-1 inh	NLRP3 yeast inh	PfHsp90 set2	tim10-1 inh	TIM10 inh	NALP1 inh	tim23-1 confirm
CCOC(=O)/C=C1/SCC(=O)N1CC(=O)Nc1ccc2c(c1)CCC2	x	x	-19	x	x	x	x
CCOC(=O)c1ccccc1NC(=O)COC(=O)CCNS(=O)(=O)c1cccs1	31	5	10	22	11	x	x
C(=N\Nc1nc2ccccc2s1)/c1cccs1	59*	11	-26	0	18	-3	38
COc1ccc2c(c1OC)C(=O)N1C2SC(C)(C)[C@H]1C(=O)NCC(C)C (stereo not given in full)	-10	9	15	-8	2	-6	x
C[C@@H]1C(c2ccccc2)=NN(c2ccc(Br)cc2)[C@H]1C(=O)N1CCOC1=O	59*	x	15	32	27	x	45*
CCc1ccc(N2CC(C(=O)OCC(=O)Nc3ccc(C#N)cc3)CC2=O)cc1 (stereo not given)	9	10	-2	13	9	x	x
Cc1nc(NC(=O)COC(=O)c2ccc(CO)cc2)c(Cl)cc1Cl	9	9	0	-7	7	x	x
COc1ccc2nc(N3CCCCC3)c(/C=C3\SC(=S)NC3=O)cc2c1	28	25	13	22	22	x	x
Oc1ccccc1-c1n[nH]c(=S)n1Cc1ccccc1	4	8	19	5	16	-2	x
Cn1nnnc1Sc1ncnc2scc(-c3ccc(Br)cc3)c12	68*	3	x	20	21	x	59*
CSc1ccc(S(=O)(=O)NC2CCCCCC2)cc1	53*	27	71	10	22	-11	48*
COc1cccc(C(=O)OC(C)CN2CCCC2)c1 (stereo not given)	9	18	1	8	-12	5	x
Cc1csc2nc(O)c(C(=O)NCc3ccc4c(c3)OCO4)c(=O)n12	75*	41	0	35	39	x	73*
CCOC(=O)c1cc(CC)sc1N1C(=O)CC(Sc2ccccc2C(=O)O)C1=O (stereo not given)	37	12	18	13	19	11	x
NS(=O)(=O)c1ccc(N2N=C(c3ccccc3)CC2c2cccc(Br)c2)cc1 (stereo not given)	52*	x	19	35	13	x	33
COc1ccc(-n2cc(-c3ccc(OC)c(OC)c3)[nH]c2=S)cc1	-3	2	10	11	4	-14	x
COCCN(C(=O)COC(=O)CCc1ccccc1)c1c(N)n(Cc2ccccc2)c(=O)[nH]c1=O	1	10	x	-10	-1	x	x
CC(=O)c1c(O)c(C)c(-c2ccccc2)n(-c2ccccc2)c1=O	56*	33	34	33	24	13	43*
Cc1ccc(N(C(=O)CNC(=O)c2ccco2)C(C(=O)NCC2CCCO2)c2ccccc2)c(C)c1 (stereo not given)	11	0	11	-4	16	10	x
O=[N+]([O-])c1ccc2[nH]nc(-c3ccccc3)c2c1	59*	41	-5	37	35	28	33
